The source of these data is PubChem BioAssay.

In general, inhibition refers to the change of the read-out against control, counted positive when it falls.

Assay [1] in a line: antimalarial activity against Dd2 strain (AID 2302;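 active means growth inhibition above 50% at the single 2 µM test dose, taken to imply half-maximal potency below 2 µM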;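 further: 0% = DMSO untreated growth and 100% = chloroquine plus artemisinin killed control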). The following applies: P. falciparum Dd2 in RBCs, LDH growth readout, 72 h; at 2 µM; active compounds read high.
Assay [2] is described as follows: HepG2 cytotoxicity, primary screen, cytotoxicity control for P. falciparum antimalarial project, cell-based, ATP luminescence (AID 2303;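 active means inhibition above 50%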;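 further: 0% = DMSO wells and 100% = digitonin-killed cells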). The following applies: HepG2 viability, 24-48 h, at 10 µM, active compounds read high.
In assay [3] the target is L-lactate dehydrogenase (Plasmodium falciparum (isolate CDC / Honduras)) (UniProt Q27743). In words: PfLDH activity inhibition – cell lysate, 3D7 strain, counter-screen for P. falciparum growth inhibition project (AID 2304).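 Further: 0% = vehicle and 100% = reference inhibitor.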 The following applies: P. falciparum 3D7 crude extract, LDH APAD/NBT absorbance; at 2 µM; active compounds read high. (In general: Counterscreens check selectivity or assay interference.)
Chain of L-lactate dehydrogenase (Plasmodium falciparum (isolate CDC / Honduras)) (Q27743 whole entry, looked up): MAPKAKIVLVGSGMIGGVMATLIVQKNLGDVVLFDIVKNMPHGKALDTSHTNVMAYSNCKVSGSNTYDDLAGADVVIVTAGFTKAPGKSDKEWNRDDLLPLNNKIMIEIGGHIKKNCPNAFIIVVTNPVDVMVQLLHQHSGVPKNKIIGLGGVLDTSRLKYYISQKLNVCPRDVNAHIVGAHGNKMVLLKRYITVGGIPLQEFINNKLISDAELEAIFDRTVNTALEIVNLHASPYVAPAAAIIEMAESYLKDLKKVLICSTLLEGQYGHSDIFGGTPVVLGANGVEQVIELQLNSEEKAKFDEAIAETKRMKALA

Assay [4] is described as follows: inhibition of 3D7 malaria parasite growth – strain 3D7 (AID 2306).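 Further: 0% = DMSO wells and 100% = chloroquine plus artemisinin control wells.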 The settings on record: P. falciparum 3D7 erythrocytic growth, LDH absorbance, 72 h; at 2 µM; active compounds read high.
The target of assay [5] is Calcium-dependent protein kinase 1 (Plasmodium falciparum (isolate 3D7)) (UniProt P62344). Put plainly: PfCDPK1 kinase inhibitors, biochemical, TCAMS library (AID 1159585; cut-off not given, nearly all actives have IC50 up to about 0.98 µM;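 further: inhibitors leave more ATP so luminescence rises with inhibition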). The following applies: recombinant PfCDPK1, Kinase-Glo ATP depletion luminescence. In general terms: In Kinase-Glo more light means more ATP remaining.
Chain of Calcium-dependent protein kinase 1 (Plasmodium falciparum (isolate 3D7)) (P62344 whole entry, looked up): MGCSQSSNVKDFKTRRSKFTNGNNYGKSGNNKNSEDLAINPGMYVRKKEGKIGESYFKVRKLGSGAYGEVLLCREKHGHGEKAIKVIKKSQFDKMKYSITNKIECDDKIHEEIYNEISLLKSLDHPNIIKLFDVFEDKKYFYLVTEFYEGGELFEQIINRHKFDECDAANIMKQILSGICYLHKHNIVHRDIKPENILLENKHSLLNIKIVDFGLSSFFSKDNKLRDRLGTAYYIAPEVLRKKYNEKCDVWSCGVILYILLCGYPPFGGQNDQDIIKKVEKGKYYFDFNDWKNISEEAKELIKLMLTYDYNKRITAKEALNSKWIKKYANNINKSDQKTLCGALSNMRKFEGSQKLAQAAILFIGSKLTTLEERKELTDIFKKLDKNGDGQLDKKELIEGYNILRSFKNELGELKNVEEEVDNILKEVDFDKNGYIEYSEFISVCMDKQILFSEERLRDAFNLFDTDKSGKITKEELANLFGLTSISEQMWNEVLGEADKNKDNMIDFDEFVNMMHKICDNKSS
For assay [6], the target named is Plasmodium falciparum protein kinase 6 (PK6, PF3D7_1337100) (UniProt Q8IDW1). Put plainly: PfPK6 kinase inhibitors, biochemical, TCAMS library (AID 1159586). The settings on record: recombinant PfPK6, Kinase-Glo ATP depletion luminescence.
Chain of Plasmodium falciparum protein kinase 6 (PK6, PF3D7_1337100) (Q8IDW1 1-305): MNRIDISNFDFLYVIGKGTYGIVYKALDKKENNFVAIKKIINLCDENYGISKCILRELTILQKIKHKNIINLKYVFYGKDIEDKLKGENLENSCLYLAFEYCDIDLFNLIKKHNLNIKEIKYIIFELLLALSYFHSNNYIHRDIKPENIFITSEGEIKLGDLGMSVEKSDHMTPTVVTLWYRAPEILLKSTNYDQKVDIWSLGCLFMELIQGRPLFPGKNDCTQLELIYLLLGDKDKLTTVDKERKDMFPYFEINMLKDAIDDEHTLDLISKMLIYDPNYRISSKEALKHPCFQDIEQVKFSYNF
Assay [7] addresses Protein kinase 7 (PK7), Plasmodium falciparum 3D7 (PF3D7_0213400) (UniProt Q7YTF7). In words: inhibition of Plasmodium PK7 catalytic activity – biochemical, TCAMS antimalarial set, Kinase-Glo luminescence (AID 1159587). The settings on record: recombinant PfPK7, Kinase-Glo ATP depletion luminescence.
The target in assay [8] is Calcium-dependent protein kinase 4 (Plasmodium falciparum (isolate 3D7)) (UniProt Q8IBS5). In words: PfCDPK4 kinase inhibitors, biochemical, TCAMS library (AID 1159588; cut-off not given, nearly all actives have IC50 up to about 0.91 µM). The following applies: recombinant PfCDPK4, Kinase-Glo ATP depletion luminescence.
Chain of Calcium-dependent protein kinase 4 (Plasmodium falciparum (isolate 3D7)) (Q8IBS5 whole entry, looked up): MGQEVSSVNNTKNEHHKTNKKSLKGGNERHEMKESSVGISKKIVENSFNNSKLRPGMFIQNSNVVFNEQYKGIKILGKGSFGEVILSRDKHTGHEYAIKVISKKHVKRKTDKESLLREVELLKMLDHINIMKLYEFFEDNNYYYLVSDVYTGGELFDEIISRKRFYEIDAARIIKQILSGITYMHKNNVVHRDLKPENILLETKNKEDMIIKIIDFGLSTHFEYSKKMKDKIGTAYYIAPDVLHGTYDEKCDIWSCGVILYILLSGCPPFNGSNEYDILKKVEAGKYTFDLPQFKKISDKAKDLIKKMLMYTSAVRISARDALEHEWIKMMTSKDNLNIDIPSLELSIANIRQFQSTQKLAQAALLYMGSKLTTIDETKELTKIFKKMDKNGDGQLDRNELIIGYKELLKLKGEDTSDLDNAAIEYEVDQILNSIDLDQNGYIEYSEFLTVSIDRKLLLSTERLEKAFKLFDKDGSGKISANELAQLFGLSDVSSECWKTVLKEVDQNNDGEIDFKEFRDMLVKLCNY

Each structure is given as a SMILES string. Values without a mark were called inactive. For some of these results: Measured potencies and affinities stand elsewhere. Active and inactive are the calls of the source. Unless noted, how the calls were made is not given here.

Chain of Protein kinase 7 (PK7), Plasmodium falciparum 3D7 (PF3D7_0213400) (Q7YTF7 1-343): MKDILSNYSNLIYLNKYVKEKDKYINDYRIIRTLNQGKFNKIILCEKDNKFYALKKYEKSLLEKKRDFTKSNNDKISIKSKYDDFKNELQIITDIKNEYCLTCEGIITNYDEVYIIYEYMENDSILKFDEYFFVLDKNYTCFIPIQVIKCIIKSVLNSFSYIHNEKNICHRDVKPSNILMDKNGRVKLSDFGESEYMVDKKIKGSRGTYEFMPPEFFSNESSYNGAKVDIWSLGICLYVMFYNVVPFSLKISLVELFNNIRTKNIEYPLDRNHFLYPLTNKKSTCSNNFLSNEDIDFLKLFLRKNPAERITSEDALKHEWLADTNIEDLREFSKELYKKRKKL

Turning to `CC(C)CN1CCC(COc2ccc3ncn(-c4cc(O[C@H](C)c5ccccc5C(F)(F)F)c(C(N)=O)s4)c3c2)CC1`, the growth inhibition in assay [1] was 86% (active); in assay [4], 97% (active). Further, the inhibition was 46% in assay [2] and 7% in assay [3]. In addition, the outcome in assay [5], in assay [6], in assay [7] and in assay [8] was inactive.
Take `CCCCNC(=O)[C@H](CC1CCCCC1)NC(=O)c1ccc(O)c(-c2ccc(OC)cc2)c1`: the growth inhibition in assay [1] was 12%; in assay [4], 89% (active). The inhibition in assay [2] was -8%; in assay [3], 5%. Also, the outcome in assay [5], in assay [6], in assay [7] and in assay [8] was inactive.
For `O=C(Nc1cccc(CN2CCCN(Cc3ccc(F)cc3)CC2)c1)c1cc2ccccc2s1`, the results for the growth inhibition in assay [1] and in assay [4] were 36% and 91% (active), respectively. For the same compound, the inhibition in assay [2] was 29%; in assay [3] it was -9%. For the same compound, the result in assay [5], in assay [6], in assay [7] and in assay [8] was inactive.
With `c1ccc(Oc2ccc(Nc3ccnc4cc(-c5csc(CNCCN6CCOCC6)n5)ccc34)cc2)cc1`, the growth inhibition in assay [1] was 99% (active); in assay [4], 101% (active). Moreover, the inhibition in assay [2] was -1%; in assay [3], 0%. Also, the result in assay [5], in assay [6], in assay [7] and in assay [8] was inactive.
For the compound `c1ccn2c(Sc3ncnc4sccc34)ncc2c1`, the growth inhibition in assay [1] and in assay [4] was 100% (active) each time. The inhibition in assay [2] was -14%; in assay [3] it was 2%. The result in assay [5], in assay [6], in assay [7] and in assay [8] was inactive.
`Cc1n[nH]c(C)c1C1CCN(CC2CCC(NC(=O)/C=C/c3ccc(Cl)c(Cl)c3)CC2)CC1` (stereo not given): the growth inhibition in assay [1] is 53% (active); in assay [4], 101% (active). Besides, the inhibition was 15% in assay [2] and 3% in assay [3]. Further, the result in assay [5], in assay [6], in assay [7] and in assay [8] was inactive.
With `CCCC(C)NC(=O)c1cnn(-c2ccc(C(C)(C)C)cc2)c1OCc1ccc(Br)cc1` (stereo not given), the growth inhibition in assay [1] was 64% (active); in assay [4], 84% (active). Moreover, the inhibition in assay [2] was 17%; in assay [3] it was 0%. In addition, the outcome in assay [5], in assay [6], in assay [7] and in assay [8] was inactive.
As to `Cc1cc(CNC(=O)c2ccc(-c3ccc(-c4nc5ccc(C(F)(F)F)cc5[nH]4)s3)cc2)on1`, the growth inhibition in assay [1] was 56% (active); in assay [4], 93% (active). Moreover, the values for the inhibition in assay [2] and in assay [3] were 15% and -1%, respectively. Also, the outcome in assay [5], in assay [6], in assay [7] and in assay [8] was inactive.
As for `Cc1cnc(N2CCN(CC3CCN(C)CC3)CC2)nc1Oc1ccc(-n2ccnc2)cc1`, the growth inhibition is 66% (active) in assay [1] and 99% (active) in assay [4]. Also, the figures for the inhibition in assay [2] and in assay [3] were 9% and -3%, respectively. In addition, the outcome in assay [5], in assay [6], in assay [7] and in assay [8] was inactive.
Consider `C[C@H]1CN(Cc2cccc(-c3cc(CNC(=O)c4cccc(CC5CCN(C)CC5)c4)ccc3F)c2)CCN1C`, for which the figures for the growth inhibition in assay [1] and in assay [4] were 99% (active) and 101% (active), respectively. Moreover, the values for the inhibition in assay [2] and in assay [3] were 42% and 2%, respectively. For the same compound, the result in assay [5], in assay [6], in assay [7] and in assay [8] was inactive.
For `COC(=O)Cc1ccc(N)c2ccccc12`, the growth inhibition in assay [1] was -1%; in assay [4], 98% (active). Also, the inhibition is 2% in assay [2] and -1% in assay [3]. The result in assay [5], in assay [6], in assay [7] and in assay [8] was inactive.
`CN(C)c1ccc(-c2csc(C(=O)NCC3CCN(CCC(C)(C)C)C3)c2)cc1` (stereo not given): the growth inhibition in assay [1] is 16%; in assay [4] it was 87% (active). For the same compound, the inhibition in assay [2] is 29%; in assay [3], 4%. Moreover, the result in assay [5], in assay [6], in assay [7] and in assay [8] was inactive.
With `COC(=O)Nc1ccc(-c2ccc(C(=O)NC3CCN(C[C@H](O)c4ccnc5ccc(OC)cc45)CC3)cc2)c(C)c1`, the results for the growth inhibition in assay [1] and in assay [4] were 97% (active) and 100% (active), respectively. The inhibition was 32% in assay [2] and -2% in assay [3]. Further, the result in assay [5], in assay [6], in assay [7] and in assay [8] was inactive.
With `O=C(Nc1ccc(Cn2nc(Cl)c(N3CCCNCC3)cc2=O)cc1)c1ccc(-c2ccccc2)cc1`, the growth inhibition in assay [1] was 35%; in assay [4] it was 87% (active). Besides, the inhibition in assay [2] is 93% (active); in assay [3], 0%. For the same compound, the outcome in assay [5], in assay [6], in assay [7] and in assay [8] was inactive.
For the compound `COc1ccc(-c2csc(NC(=O)CCC(=O)O)n2)cc1OC`, the growth inhibition in assay [1] was -2%; in assay [4] it was 94% (active). In addition, the results for the inhibition in assay [2] and in assay [3] were 63% (active) and 5%, respectively. The result in assay [5], in assay [6], in assay [7] and in assay [8] was inactive.
`COc1ccc(-c2cncc3ccc(C(=O)NCc4ccncc4)nc23)cc1`: the growth inhibition was 98% (active) in assay [1] and 100% (active) in assay [4]. For the same compound, the results for the inhibition in assay [2] and in assay [3] were 25% and 0%, respectively. The outcome in assay [5], in assay [6], in assay [7] and in assay [8] was inactive.
Consider `CCc1ccc(N2C(=O)C3C(Cc4ccc(OC(C)(C)C)cc4)NC4(C(=O)N(Cc5ccccc5)c5ccc(F)cc54)C3C2=O)cc1` (stereo not given), for which the growth inhibition in assay [1] was 49%; in assay [4], 96% (active). The inhibition in assay [2] was 9%; in assay [3] it was -10%. Also, the outcome in assay [5], in assay [6], in assay [7] and in assay [8] was inactive.
For the compound `COc1ccc(-c2nc(NC(=O)COc3ccc(C(C)=O)cc3)sc2C)cc1`, the figures for the growth inhibition in assay [1] and in assay [4] were 58% (active) and 98% (active), respectively. In addition, the inhibition was -2% in assay [2] and 2% in assay [3]. Also, the outcome in assay [5], in assay [6], in assay [7] and in assay [8] was inactive.
In the case of `O=C(NCCCCCN1CCC(c2c[nH]c3ccccc23)CC1)Nc1ccc(Br)cc1`, the results for the growth inhibition in assay [1] and in assay [4] were -4% and 91% (active), respectively. The results for the inhibition in assay [2] and in assay [3] were 24% and 1%, respectively. In addition, the outcome in assay [5], in assay [6], in assay [7] and in assay [8] was inactive.
With `C[C@@H]1CC[C@H](NC(=O)[C@H](CC2CCCC2)NC(=O)N2CCNCC2)C(=O)CN1S(=O)(=O)c1ccccn1`, the growth inhibition is 19% in assay [1] and 84% (active) in assay [4]. Also, the inhibition is 5% in assay [2] and -2% in assay [3]. For the same compound, the outcome in assay [5], in assay [6], in assay [7] and in assay [8] was inactive.
